# Measured values as given in PubChem BioAssay.
# Calls of active or inactive are those of the source.
# Test: growth effects on S. cerevisiae YJM789 – YJM789 clinical isolate, OD600, 24 h, basal, primary screen (AID 1089);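 also: growth of clinical yeast isolate S. cerevisiae YJM 789 seeded 1000 cells per well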
# Settings: higher = more signal, called active from +8 up or from −8 down
# Also: test concentration not given here.
row,SMILES,z-score
1,COc1ccc([Si](C)(C)[C@@H]2[C@@H](CC(=O)N3CCC[C@H]3CO)O[C@]3(C(=O)N(Cc4ccc(N5C(=O)c6cccc7cccc5c67)cc4)c4ccccc43)[C@H]2C)cc1,0.035 (inactive)
2,CC1CC/C=C\[C@H]2OC34C=CCN(c5ccc6ccccc6c5)C(=O)[C@H]3N(C(CO)C(C)C)C(=O)[C@@H]4C2C(=O)O1 (some centres not stated),-1.03 (inactive)
3,COCCOC(=O)N1C(=O)[C@@]2(c3cc(C#CCC(C(=O)OC)C(=O)OC)ccc31)[C@H](c1ccc(OCCO)cc1)N1[C@H](c3ccccc3)[C@H](c3ccccc3)OC(=O)[C@H]1[C@@H]2C(=O)N1CCN(c2ncccn2)CC1,1.07 (inactive)
4,CCOC(=O)[C@H]1C/C=C/C[C@H](C(=O)OCC)C(=O)O[C@H]2[C@@H](OC)O[C@H](CO)[C@@H](OC(=O)Nc3ccc(OC)cc3)[C@@H]2OC1=O,1.04 (inactive)
5,O=C1O[C@@H](c2ccccc2)[C@@H](c2ccccc2)N2[C@@H](c3ccc(O)cc3)[C@]3(C(=O)Nc4ccc(C#CC5=CCCCC5)cc43)[C@@H](C(=O)N3CCN(c4ncccn4)CC3)[C@H]12,0.922 (inactive)
6,CCCCN1CC=CC23O[C@@H]4/C=C\CCC(C)OC(=O)C4[C@H]2C(=O)N(CCCCCCO)[C@@H]3C1=O (some centres not stated),-0.287 (inactive)
7,CCOC(=O)C[C@H]1[C@H](OC(=O)c2ccc(-c3ccccc3)cc2)[C@@H](NC(=O)c2ccc3ccccc3n2)c2cc(OCCCO)ccc2N1C(=O)c1ccccc1,0.617 (inactive)
8,COc1ccc(NN2C(C(O)c3ccccn3)C=CC3C(=O)N(C4CCCCC4)C(=O)C32)cc1 (configuration not stated),-0.199 (inactive)
9,COc1cc(OC)c(C(O)C2C=CC3C(=O)N(c4ccccc4)C(=O)C3N2Nc2ccc(C#N)cc2)cc1Br (configuration not stated),-0.459 (inactive)
10,COc1ccc([Si](C)(C)[C@H]2[C@H](CCn3cc([C@H](O)c4ccccc4)nn3)O[C@@]3(C(=O)N(Cc4ccc(N5CCOC5=O)cc4)c4ccccc43)[C@@H]2C)cc1,1.75 (inactive)
11,CCCCC(CC)C(O)C1C=CC2C(=O)N(c3ccccc3)C(=O)C2N1Nc1ccc([N+](=O)[O-])cc1 (configuration not stated),-0.777 (inactive)

# Test: S. pombe growth modifiers, basal conditions – strain 972, OD600, 24 h, no modulator, primary screen (AID 1090);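 also: basal condition with compound alone and no growth modifier present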
# Settings: S. pombe 972 growth, higher = more signal, called active from +8 up or from −8 down
row,SMILES,z-score
1,C[C@]1(C(=O)NCCN2CCOCC2)c2ccccc2C(=O)N(Cc2ccc(OC(F)(F)F)cc2)[C@H]1c1ccc(CO)cc1,-0.859 (inactive)
2,[N-]=[N+]=Nc1ccccc1[C@@H]1OC(c2ccc(OCCCO)cc2)=N[C@]1(CCS(=O)(=O)c1ccccc1)C(=O)NCCN1CCOCC1,-0.727 (inactive)
3,CC(C)CN1C(=O)[C@@]2(Cc3ccccc31)c1ccccc1C(=O)N(Cc1ccccc1C(F)(F)F)[C@H]2c1ccc(CO)cc1,-0.147 (inactive)
4,C=CC[C@]1(C(=O)N(C)C)N=C(c2ccc(OCCCO)cc2)O[C@H]1c1ccccc1N=[N+]=[N-],-0.102 (inactive)
5,COc1cc2c(cc1OC)CN(C(=O)[C@H]1[C@@H]3C(=O)O[C@@H](c4ccccc4)[C@@H](c4ccccc4)N3[C@@H](c3ccc(OCCO)cc3)[C@]13C(=O)Nc1ccc(C#CC4(O)CCCCCC4)cc13)CC2,1.28 (inactive)
6,COCCCNC(=O)[C@@H]1c2ccccc2C(=O)N(Cc2ccccc2C(F)(F)F)[C@H]1c1ccc(CO)cc1,-0.514 (inactive)
7,C=CC[C@]12N=C(c3ccc(OCCCO)cc3)O[C@H]1c1ccccc1N(C)C2=O,-4.1 (inactive)
8,CCCC[C@@H]1C[C@H]1[C@@H](NC(=O)c1cccnc1)c1ccc(-c2ccccc2)cc1,-15.7 (active)
9,C[C@@H]1ON(c2ccc(C(=O)OC(C)(C)C)cc2)[C@H](c2ccc(Br)cc2)[C@H]1C(=O)N1C(=O)OC[C@H]1Cc1ccccc1,0.716 (inactive)
10,CC(C)CCC[C@@H](C)[C@H]1CC[C@@]2(C)C3=C(CC[C@]12C)[C@@]1(C)CC[C@H](OC(=O)c2ccc(Br)cc2)C(C)(C)C1CC3 (some centres not stated),-1.28 (inactive)
11,COc1cc2c(cc1O)C(C)N(Cc1cc3c(cc1Br)OCO3)CC2 (configuration not stated),-10.1 (active)
12,COc1c(C)cc(-c2cc3c(c(Cc4ccccc4)n2)[Si](C(C)C)(C(C)C)OC3)cc1C,0.567 (inactive)
13,CN(C)CCCN1C(=O)[C@@]2(c3ccc([N+](=O)[O-])cc3)CC(=O)N(CC34CC5CC(CC(C5)C3)C4)[C@@H]2c2ccc(CO)cc21,-0.505 (inactive)
14,CO[C@H]1O[C@H](CO)[C@@H](OC(=O)Nc2ccc(C(F)(F)F)cc2)[C@H](OC(=O)Nc2ccc3c(c2)OCO3)[C@H]1OC(=O)Nc1ccc2c(c1)OCO2,0.908 (inactive)
15,NC(=O)NCC#Cc1ccc2c(c1)[C@]1(C(=O)N2)[C@H](C(=O)Nc2nc3ccccc3s2)[C@H]2C(=O)O[C@H](c3ccccc3)[C@H](c3ccccc3)N2[C@@H]1c1ccc(O)cc1,3.26 (inactive)
16,COCCOC(=O)N1C(=O)[C@@]2(c3cc(C#CC4(O)CCCCCC4)ccc31)[C@H](C(=O)N1CCCCCCC1)[C@H]1C(=O)O[C@H](c3ccccc3)[C@H](c3ccccc3)N1[C@@H]2c1ccc(OCCO)cc1,0.638 (inactive)
17,COC(=O)[C@@]1(Cc2ccccc2)[C@H]2c3cc(C(=O)N4CCCC4)[nH]c3C[C@H]2CN1C(=O)c1ccccc1,1.02 (inactive)
18,CCOC(=O)[C@H]1C/C=C/C[C@H](C(=O)OCC)C(=O)O[C@H]2[C@@H](OC)O[C@H](CO)[C@@H](OC(=O)CCc3ccccc3)[C@@H]2OC1=O,-1.29 (inactive)

row,SMILES,z-score
1,Cc1ccc(F)cc1S(=O)(=O)N[C@@H]1CCN(Cc2ccc(OC(C)C)cc2)C1,-14.4 (active)
2,COCCOC(=O)N1C(=O)[C@@]2(c3cc(C#CC4=CCCCC4)ccc31)[C@H](C(=O)N1CCN(c3ncccn3)CC1)[C@H]1C(=O)O[C@H](c3ccccc3)[C@H](c3ccccc3)N1[C@@H]2c1ccc(O)cc1,0.883 (inactive)
3,COC(=O)C1(Cc2ccccc2)C=C2C(=C(C(C)C)C(=O)C2C)CN1 (configuration not stated),-0.315 (inactive)
4,O=C1O[C@H](c2ccccc2)[C@H](c2ccccc2)N2[C@H]1[C@@H](C(=O)O)[C@]1(C(=O)Nc3ccccc31)[C@H]2c1ccc(O)cc1,0.278 (inactive)
5,COc1ccc(NC(=O)O[C@H]2[C@H](OC(=O)Nc3ccc4c(c3)OCO4)[C@@H](OC(=O)Nc3ccc4c(c3)OCO4)[C@@H](OC)O[C@@H]2CO)cc1,1.61 (inactive)
6,COc1c(C)cc(-c2cc3c(c(-c4ccccc4)n2)[Si](C(C)C)(C(C)C)OC3)cc1C,-0.747 (inactive)
7,C[C@@H](OCc1ccccc1)C1NC(=O)[C@@]23C(=O)N[C@@H](Cc4ccccc4)C2[C@H](C)[C@@]2(C)O[C@H]2C3/C=C/C/C=C\CNC(=O)CNC1=O (some centres not stated),-1.32 (inactive)
8,COc1ccc([Si](C)(C)[C@@H]2[C@@H](CC(=O)N3CCC[C@H]3CO)O[C@]3(C(=O)N(Cc4ccc(N5C(=O)c6cccc7cccc5c67)cc4)c4ccccc43)[C@H]2C)cc1,0.378 (inactive)
9,CC1CC/C=C\[C@H]2OC34C=CCN(c5ccc6ccccc6c5)C(=O)[C@H]3N(C(CO)C(C)C)C(=O)[C@@H]4C2C(=O)O1 (some centres not stated),-1.55 (inactive)
10,COCCOC(=O)N1C(=O)[C@@]2(c3cc(C#CCC(C(=O)OC)C(=O)OC)ccc31)[C@H](c1ccc(OCCO)cc1)N1[C@H](c3ccccc3)[C@H](c3ccccc3)OC(=O)[C@H]1[C@@H]2C(=O)N1CCN(c2ncccn2)CC1,0.934 (inactive)
11,CCOC(=O)[C@H]1C/C=C/C[C@H](C(=O)OCC)C(=O)O[C@H]2[C@@H](OC)O[C@H](CO)[C@@H](OC(=O)Nc3ccc(OC)cc3)[C@@H]2OC1=O,-0.0368 (inactive)
12,O=C1O[C@@H](c2ccccc2)[C@@H](c2ccccc2)N2[C@@H](c3ccc(O)cc3)[C@]3(C(=O)Nc4ccc(C#CC5=CCCCC5)cc43)[C@@H](C(=O)N3CCN(c4ncccn4)CC3)[C@H]12,0.487 (inactive)
13,CCCCN1CC=CC23O[C@@H]4/C=C\CCC(C)OC(=O)C4[C@H]2C(=O)N(CCCCCCO)[C@@H]3C1=O (some centres not stated),-0.737 (inactive)
14,CCOC(=O)C[C@H]1[C@H](OC(=O)c2ccc(-c3ccccc3)cc2)[C@@H](NC(=O)c2ccc3ccccc3n2)c2cc(OCCCO)ccc2N1C(=O)c1ccccc1,0.33 (inactive)
15,COc1ccc(NN2C(C(O)c3ccccn3)C=CC3C(=O)N(C4CCCCC4)C(=O)C32)cc1 (configuration not stated),-0.121 (inactive)
16,COc1cc(OC)c(C(O)C2C=CC3C(=O)N(c4ccccc4)C(=O)C3N2Nc2ccc(C#N)cc2)cc1Br (configuration not stated),1.86 (inactive)
17,COc1ccc([Si](C)(C)[C@H]2[C@H](CCn3cc([C@H](O)c4ccccc4)nn3)O[C@@]3(C(=O)N(Cc4ccc(N5CCOC5=O)cc4)c4ccccc43)[C@@H]2C)cc1,1.78 (inactive)
18,CCCCC(CC)C(O)C1C=CC2C(=O)N(c3ccccc3)C(=O)C2N1Nc1ccc([N+](=O)[O-])cc1 (configuration not stated),-0.126 (inactive)
